Screening data as filed in PubChem.
Pf growth 48h = P. falciparum growth inhibition at 48 hours (one generation); AID 504832; hit rate 5.9% among 310,000; Potency, µM (series often up to 28.7 µM), usual class: inhibitors; P. falciparum luciferase growth in erythrocytes, 48 h
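Erythrocytes infected with P. falciparum carrying an integrated firefly luciferase reporter (2% hematocrit, 0.1% parasitemia final) were exposed to compounds in RPMI 1640 with 0.5% Albumax at 37 C, 5% CO2. Growth inhibition was scored as reduced luminescence.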
Pf growth 96h = inhibits malaria parasite growth, 96 h | P. falciparum luciferase reporter growth, 96 h | Potency, µM (top dose mostly 28.7 µM), usual class: inhibitors | hit rate 6.9% among 320,000 | AID 504834
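Parasite growth measured via integrated firefly luciferase reporter in P. falciparum. Infected erythrocytes at 2% hematocrit, 0.05% parasitemia final were treated 96 hours at 37 C under 5% CO2, and luminescence was read.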
SARS PLpro yeast = blocks SARS-CoV papain-like protease in a yeast assay; S. cerevisiae expressing SARS-CoV PLpro, growth rescue; Potency, µM (series often up to 32.9 µM), usual class: activators; hit rate 0.19% among 330,000; AID 485353; calls by dose curve; note: nearly all actives have a fitted effect of over 55% in size
Sm TGR block = blocks Schistosoma mansoni thioredoxin glutathione reductase; hit rate 3% among 360,000; Q962Y6; Potency, µM (series often up to 114 µM), most hits filed as inhibitors; purified TGR, DTNB reduction, TNB absorbance 405 nm; note: nearly all actives have a fitted effect of over 60% in size
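TGR 20 nM + NADPH 100 uM (dispensed conc.), cpd preinc 15 min RT; start with NADPH (500 uM addition) then DTNB (15 mM addition). Kinetic TNB absorbance, 405 nm filter. Four-parameter Hill fit across titration.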
Of the large screens only hits and unclear results are named; the others gave an inactive call. Shown are actives, neighbours in structure and some others; about 12% of the full set was active somewhere. Unless noted, calls come from the whole dose curve; as a rule, active = well fitted curve in the direction sought with a large enough effect; inconclusive = small, poorly fitted or top-dose-only effect, or another doubt; inactive = no such curve, though single readings can be large; an effect the other way counts as inactive or inconclusive.

O=C(Cc1cccc(NC(=O)C2CCN(C(=O)C3CCCCC3)CC2)c1)Nc1cccc(C(=O)N2CCCC2)c1	Pf growth 48h 13.1µM, Pf growth 96h 10.4µM
Cc1cc(=O)nc2c3ccccc3n(C(C)C(=O)Nc3cc(F)ccc3F)n12 (stereo not drawn)	Pf growth 48h inconclusive, Pf growth 96h 10.4µM
CCCCCSc1nc2sc3c(c2c(=O)n1-c1ccc(OC)cc1)CCN(C(C)=O)C3	none (no result: Pf growth 48h, Pf growth 96h, SARS PLpro yeast)
O=C(CCN1C(=O)c2ccccc2C1=O)Oc1ccc2ccccc2c1	none
CCOC(=O)C1=C(Nc2ccc(Cl)cc2)OCC1=O	Pf growth 48h 12µM, Pf growth 96h 2.6µM
Cc1ccc(C(=O)N/C(=C\c2ccc(-c3ccc(Cl)cc3)o2)C(=O)NCCCN(C)C)cc1	Pf growth 48h 10µM, Pf growth 96h 9.3µM
Cc1ccc(CCSc2ccc(C(C)C)cc2)cn1	Pf growth 96h 11.7µM
Cc1ccc(C(C(=O)NC(C)(C)C)N(CCCN2CCOCC2)C(=O)c2ccc(-c3ccccc3)[nH]2)o1 (stereo not drawn)	none
N#C/C(=C\c1c(Oc2ccc(Br)cc2)nc2ccccn2c1=O)c1nc2ccccc2s1	none (no result: Pf growth 48h, Pf growth 96h, SARS PLpro yeast)
Oc1ccccc1-c1nc(NCC2CCCO2)c2ccccc2n1 (stereo not drawn)	Pf growth 48h inconclusive, Pf growth 96h 10µM
COc1cccc(/C(O)=C2/C(=O)C(=O)N(Cc3ccco3)C2c2ccncc2)c1 (stereo not drawn)	Sm TGR block 28µM
CC(c1nccs1)N(C)C(=O)CCc1nnc(CCc2ccccc2)o1 (stereo not drawn)	none
Cc1ccc(-n2c(SCc3ccccc3F)nc3[nH]ncc3c2=O)cc1Cl	none (no result: Pf growth 48h, Pf growth 96h, SARS PLpro yeast)
CC(C)(C)NC(=S)N/N=C\c1ccc(-c2ccc([N+](=O)[O-])cc2)o1	Pf growth 48h inconclusive, Pf growth 96h 3.7µM, Sm TGR block 2.24µM
CCOc1ccc2oc(C(=O)N(CC)CC(=O)Nc3c(F)cccc3F)c(C)c2c1	Pf growth 48h inconclusive, Pf growth 96h inconclusive
CCC(=O)[C@@]1(C)[C@H](C)C[C@H]2[C@@H]3CCC4=CC(=O)C=C[C@]4(C)[C@H]3[C@@H](O)C[C@@]21C	Pf growth 48h 2.3µM (no result: SARS PLpro yeast)
Cc1cccc(CSc2nnc(CCCCCNC(=O)OC(C)(C)C)o2)c1	Pf growth 48h 9.3µM
COc1ccc(CCNC(=O)Cn2c(=O)nc(-c3ccccc3)c3cc(Cl)ccc32)cc1OC	none (no result: Pf growth 48h, Pf growth 96h, SARS PLpro yeast)
O=C(c1ccc(F)cc1)C(CN1CCOCC1)c1ccccc1 (stereo not drawn)	Pf growth 48h inconclusive, Pf growth 96h inconclusive
Cc1c(C)c2c(OCC(=O)NCc3ccco3)cc3c(c2oc1=O)CCC(C)(C)O3	none
CCOc1ccc(C(C)=O)cc1CSc1nnc(-c2cccs2)n1CC1CCCO1 (stereo not drawn)	Sm TGR block 20µM (no result: Pf growth 48h)
CCCc1cc(=O)[nH]c(SCC(=O)NCCN2C(=O)CSC2=O)n1	none (no result: Pf growth 48h, Pf growth 96h, Sm TGR block)
COc1ccc(-c2n[nH]c3c2CN(C(=O)c2ccc(OC)c(OC)c2)CC3)cc1	Pf growth 48h inconclusive, Pf growth 96h 11.7µM
O=C(c1ccc(F)cc1)C1CCN(CCn2c(=S)[nH]c3ccccc3c2=O)CC1	Pf growth 48h 3.79µM, Pf growth 96h 4.26µM
COc1ccc(N(CC(=O)NC2CCCC2)C(=O)c2ccc(N3CCCCC3)nc2)cc1	Pf growth 48h 9.28µM, Pf growth 96h inconclusive
CC(C)c1ccc(C2=C(O)c3ccccc3C(=O)C2=O)cc1	Pf growth 48h 1.5µM
Cc1cc(NS(=O)(=O)c2cc(Cl)sc2Cl)no1	none (no result: Pf growth 48h)
COc1ccc(/C(C)=N/Nc2ccccc2Cl)c(O)c1	Sm TGR block 14.1µM
CC1=C(C(=O)OC2CCCCC2)C(c2ccccc2Br)NC(=O)N1 (stereo not drawn)	none
O=[N+]([O-])c1ccc(OC/C=C2\Oc3ccc([N+](=O)[O-])cc3C2N2CCOCC2)cc1 (stereo not drawn)	Pf growth 48h inconclusive
Cc1cc(N2CCCC2)nc2ccc(NC(=S)NC(C)C)cc12	Pf growth 48h 10µM, Sm TGR block 13µM
COC(=O)c1ccc(C(=O)OC)c(NC(=O)c2cc3nc(-c4ccc(C)cc4)cc(C(F)(F)F)n3n2)c1	none (no result: Pf growth 48h, Pf growth 96h, SARS PLpro yeast)
CC(=O)c1cccc(NC(=O)C2CCN(c3nnc(-n4cccc4)s3)CC2)c1	none (no result: Pf growth 48h, Pf growth 96h, SARS PLpro yeast)
COc1ccc(CN2C3CCCC2CC(NC(=O)Nc2cccc(C)c2)C3)cc1 (stereo not drawn)	Pf growth 48h 7.38µM
Cc1ccc(C(C[N+](=O)[O-])n2nc(C)cc2C)cc1 (stereo not drawn)	Pf growth 48h inconclusive, Sm TGR block inconclusive (no result: Pf growth 96h)
CC(C)(C)c1nc(CN2CCCCC2)cc(CN2CCCCC2)c1O	Pf growth 48h 9.3µM, Pf growth 96h inconclusive, Sm TGR block inconclusive
COc1ccc(-c2c(-c3ccc(OCC(=O)NN)cc3O)n[nH]c2C)cc1OC	Pf growth 48h inconclusive, Pf growth 96h inconclusive
